According to PubChem BioAssay (NCATS):
Results filed as inconclusive are left out. The source made the active and inactive calls. Calls come from the whole dose curve; as a rule, active = well fitted curve in the direction sought with a large enough effect; inconclusive = small, poorly fitted or top-dose-only effect, or another doubt; inactive = no such curve, though single readings can be large; an effect the other way counts as inactive or inconclusive.

Experiments:
[1] = target: ATP-dependent 6-phosphofructokinase (Trypanosoma brucei brucei) (UniProt O15648); test: qHTS Assay to Find Inhibitors of T. brucei phosphofructokinase: hit validation (AID 492961);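 note: luminescence reports ADP formed as PFK phosphorylates fructose-6-phosphate with ATP; % is set by controls: 0 for no effect and ±100 for the full control effect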
ATP-dependent 6-phosphofructokinase (Trypanosoma brucei brucei), sequence (O15648 whole entry, looked up): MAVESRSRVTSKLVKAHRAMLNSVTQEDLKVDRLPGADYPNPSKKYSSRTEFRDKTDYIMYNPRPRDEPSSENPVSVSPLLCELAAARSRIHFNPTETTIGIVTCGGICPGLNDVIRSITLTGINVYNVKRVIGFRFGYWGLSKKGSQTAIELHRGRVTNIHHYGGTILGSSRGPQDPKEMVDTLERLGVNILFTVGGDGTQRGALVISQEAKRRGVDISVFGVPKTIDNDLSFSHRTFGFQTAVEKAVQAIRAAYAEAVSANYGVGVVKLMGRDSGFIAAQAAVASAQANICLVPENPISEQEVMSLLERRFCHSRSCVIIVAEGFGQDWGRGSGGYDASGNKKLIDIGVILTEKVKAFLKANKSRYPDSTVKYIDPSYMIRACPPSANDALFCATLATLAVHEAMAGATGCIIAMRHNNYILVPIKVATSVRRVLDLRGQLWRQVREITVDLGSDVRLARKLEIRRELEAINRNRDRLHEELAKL
Procedure, shortened: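 ADP-Glo luminescence read-out of ADP formed by 1.25 nM PFK from 0.1 mM ATP and 0.5 mM F6P (TEA pH 8.0, 45 min, RT). Compounds titrated; activity normalized to no-enzyme and full-enzyme controls.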

[2] = qHTS profiling for inhibitors of Plasmodium falciparum proliferation (AID 504749);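 note: 0% = DMSO vehicle and full inhibition = artemisinin control; nearly all actives have a fitted effect of over 60% in size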; conditions: P. falciparum in erythrocytes, SYBR Green DNA, 72 h, at 28.7 µM (top of the series)
Procedure, shortened: (§1)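 Three-day growth assay of blood-stage parasites in erythrocytes (0.3% parasitemia, 2.5% hematocrit) at 37 C, 5% CO2, quantified by SYBR Green DNA staining after overnight detergent lysis.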

3D7 = test: as above; conditions: P. falciparum in erythrocytes, SYBR Green DNA, 72 h; series mostly up to 28.7 µM
Procedure, shortened: as §1

AA1029 = test: as above; conditions: P. falciparum in erythrocytes, SYBR Green DNA, 72 h; series mostly up to 28.7 µM
Procedure, shortened: as §1

AS120 = test: as above; conditions: P. falciparum in erythrocytes, SYBR Green DNA, 72 h; series mostly up to 28.7 µM
Procedure, shortened: as §1

ATS189 = test: as above; conditions: P. falciparum in erythrocytes, SYBR Green DNA, 72 h; series mostly up to 28.7 µM
Procedure, shortened: as §1

C2A = test: as above; conditions: P. falciparum in erythrocytes, SYBR Green DNA, 72 h; series mostly up to 28.7 µM
Procedure, shortened: as §1

CP185 = test: as above; conditions: P. falciparum in erythrocytes, SYBR Green DNA, 72 h; series mostly up to 28.7 µM
Procedure, shortened: as §1

CP191 = test: as above; conditions: P. falciparum in erythrocytes, SYBR Green DNA, 72 h; series mostly up to 28.7 µM
Procedure, shortened: as §1

CP192 = test: as above; conditions: P. falciparum in erythrocytes, SYBR Green DNA, 72 h; series mostly up to 28.7 µM
Procedure, shortened: as §1

CP194 = test: as above; conditions: P. falciparum in erythrocytes, SYBR Green DNA, 72 h; series mostly up to 28.7 µM
Procedure, shortened: as §1

CP211 = test: as above; conditions: P. falciparum in erythrocytes, SYBR Green DNA, 72 h; series mostly up to 28.7 µM
Procedure, shortened: as §1

CP217 = test: as above; conditions: P. falciparum in erythrocytes, SYBR Green DNA, 72 h; series mostly up to 28.7 µM
Procedure, shortened: as §1

CP237 = test: as above; conditions: P. falciparum in erythrocytes, SYBR Green DNA, 72 h; series mostly up to 28.7 µM
Procedure, shortened: as §1

CP238 = test: as above; conditions: P. falciparum in erythrocytes, SYBR Green DNA, 72 h; series mostly up to 28.7 µM
Procedure, shortened: as §1

CP247 = test: as above; conditions: P. falciparum in erythrocytes, SYBR Green DNA, 72 h; series mostly up to 28.7 µM
Procedure, shortened: as §1

CP252 = test: as above; conditions: P. falciparum in erythrocytes, SYBR Green DNA, 72 h; series mostly up to 28.7 µM
Procedure, shortened: as §1

CP286 = test: as above; conditions: P. falciparum in erythrocytes, SYBR Green DNA, 72 h; series mostly up to 28.7 µM
Procedure, shortened: as §1

Dd2 = test: as above; conditions: P. falciparum in erythrocytes, SYBR Green DNA, 72 h; series mostly up to 28.7 µM
Procedure, shortened: as §1

P94_40 = test: as above; conditions: P. falciparum in erythrocytes, SYBR Green DNA, 72 h; series mostly up to 28.7 µM
Procedure, shortened: as §1

CN(C)CC/C=C1\c2ccccc2COc2ccc(CC(=O)O)cc21
inactive: Potency [1] | activity, negative = inhibition ([2]; parasite line A) 1.27% | activity, negative = inhibition ([2]; parasite line B) -5.49% | Potency (3D7) | Potency (AA1029) | Potency (AS120) | Potency (ATS189) | Potency (C2A) | Potency (CP185) | Potency (CP191) | Potency (CP192) | Potency (CP194) | Potency (CP211) | Potency (CP217) | Potency (CP237) | Potency (CP238) | Potency (CP247) | Potency (CP252) | Potency (CP286) | Potency (Dd2) | Potency (P94_40)

NC[C@@H]1O[C@H](OC2[C@@H](CO)O[C@@H](OC3[C@H](O)[C@H](N)C[C@H](N)[C@H]3OC3O[C@H](CO)[C@@H](O)[C@H](O)[C@@H]3N)[C@H]2O)C(N)[C@H](O)[C@@H]1O (stereo not given in full)
inactive: Potency [1] | activity, negative = inhibition ([2]; parasite line A) 11.9% | activity, negative = inhibition ([2]; parasite line B) 20% | Potency (3D7) | Potency (AA1029) | Potency (AS120) | Potency (ATS189) | Potency (C2A) | Potency (CP185) | Potency (CP191) | Potency (CP192) | Potency (CP194) | Potency (CP211) | Potency (CP217) | Potency (CP237) | Potency (CP238) | Potency (CP247) | Potency (CP252) | Potency (CP286) | Potency (Dd2) | Potency (P94_40)

CNC1C(O)C(OC2C(NC(=O)C(O)CN)CC(N)C(OC3OC(CN)C(O)C(O)C3O)C2O)OCC1(C)O (stereo not given)
inactive: Potency [1] | activity, negative = inhibition ([2]; parasite line A) 1.08% | activity, negative = inhibition ([2]; parasite line B) -10.1% | Potency (3D7) | Potency (AA1029) | Potency (AS120) | Potency (ATS189) | Potency (C2A) | Potency (CP185) | Potency (CP191) | Potency (CP192) | Potency (CP194) | Potency (CP211) | Potency (CP217) | Potency (CP237) | Potency (CP238) | Potency (CP247) | Potency (CP252) | Potency (CP286) | Potency (Dd2) | Potency (P94_40)

NC(=O)c1ncn(C2OC(CO)C(O)C2O)c1N (stereo not given)
inactive: Potency [1] | activity, negative = inhibition ([2]; parasite line A) 3.47% | activity, negative = inhibition ([2]; parasite line B) 6.51% | Potency (3D7) | Potency (AA1029) | Potency (AS120) | Potency (ATS189) | Potency (C2A) | Potency (CP185) | Potency (CP191) | Potency (CP192) | Potency (CP194) | Potency (CP211) | Potency (CP217) | Potency (CP237) | Potency (CP238) | Potency (CP247) | Potency (CP252) | Potency (CP286) | Potency (Dd2) | Potency (P94_40)

O=C(O)c1ccc(N[C@@H]2OC[C@@H](O)[C@@H](O)[C@@H]2O)cc1
inactive: Potency [1] | activity, negative = inhibition ([2]; parasite line A) 8.43% | activity, negative = inhibition ([2]; parasite line B) 9.05% | Potency (3D7) | Potency (AA1029) | Potency (AS120) | Potency (ATS189) | Potency (C2A) | Potency (CP185) | Potency (CP191) | Potency (CP192) | Potency (CP194) | Potency (CP211) | Potency (CP217) | Potency (CP237) | Potency (CP238) | Potency (CP247) | Potency (CP252) | Potency (CP286) | Potency (Dd2) | Potency (P94_40)
